Laboratory results as given in PubChem BioAssay.
The source made the active and inactive calls. Unless noted, the rule behind the calls is not given here.

Experiments:
[1] = HepG2 liver cancer cell viability effects, profiling panel, resazurin fluorescence, 24 h, PK04 Diversity Set (AID 1172); details: higher = more signal; note: test concentration not given here
[2] = basal S. cerevisiae growth modulation, no modifier, primary screen, OD600, strain BY4716, 24 h, basal condition (AID 1173); details: OD600, 24 h, higher = more signal, called active from +8 up or from −8 down
[3] = MM1S myeloma cell viability, profiling panel, resazurin fluorescence, basal, 24 h, PK04 Diversity Set (AID 1174); details: higher = more signal, called active from +8 up or from −8 down;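 note: MM1S multiple myeloma cell line; test concentration not given here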
[4] = target: Dihydroorotate dehydrogenase (quinone), mitochondrial (Plasmodium falciparum (isolate 3D7)) (UniProt Q08210); test: PfDHODH enzyme inhibitors, primary screen, biochemical, C-terminal His tag, absorbance 600 nm (AID 1175); details: DCIP absorbance 600 nm, higher = more signal, called active from +8 up or from −8 down;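 note: recombinant parasite enzyme with a five histidine tag at its C terminus; test concentration not given here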
[5] = P. aeruginosa biofilm formation inhibitors, primary screen, strain PAO1, LB-PBS medium, absorbance 600 nm (AID 1176); note: test concentration not given here; details: P. aeruginosa PAO1 growth/biofilm, A600, 12 h; higher = more signal
[6] = S. cerevisiae RM11-1a growth modifiers, primary screen, strain RM11-1a, OD600, basal, 24 h (AID 1177); details: OD600, 24 h, higher = more signal, called active from +8 up or from −8 down;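 note: cultures grown under basal conditions with no added stressor; test concentration not given here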
[7] = E. coli acrAB mutant growth effects, primary screen, E. coli filamentation inducers, strain DRC39, OD650, 24 h (AID 1178); details: higher = more signal, called active from +8 up or from −8 down;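 note: growth measured as culture turbidity by optical density at 650 nm; test concentration not given here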
[8] = E. coli acrAB mutant growth effects, primary screen, E. coli filamentation inducers, strain DRC39, OD650, 48 h (AID 1179);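 note: screen aims at cell division blockers that make cells filament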; details: E. coli DRC39 delta-acrAB growth, higher = more signal, called active from +8 up or from −8 down
[9] = RPMI8226 myeloma cell viability, profiling panel, resazurin fluorescence, basal, 24 h, PK04 Diversity Set (AID 1180); details: higher = more signal;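 note: RPMI8826 multiple myeloma cell line at 5000 cells per well; test concentration not given here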
[10] = target: E3 ubiquitin-protein ligase XIAP (Homo sapiens) (UniProt P98170); test: XIAP binders, primary screen, biophysical, small-molecule microarray, fluorescence 635 nm (AID 1181); details: small-molecule microarray binding, higher = more signal;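 note: score merges 667 nm emission and signal to noise over triplicate slides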
Sequence of E3 ubiquitin-protein ligase XIAP (Homo sapiens) (P98170 whole entry, looked up): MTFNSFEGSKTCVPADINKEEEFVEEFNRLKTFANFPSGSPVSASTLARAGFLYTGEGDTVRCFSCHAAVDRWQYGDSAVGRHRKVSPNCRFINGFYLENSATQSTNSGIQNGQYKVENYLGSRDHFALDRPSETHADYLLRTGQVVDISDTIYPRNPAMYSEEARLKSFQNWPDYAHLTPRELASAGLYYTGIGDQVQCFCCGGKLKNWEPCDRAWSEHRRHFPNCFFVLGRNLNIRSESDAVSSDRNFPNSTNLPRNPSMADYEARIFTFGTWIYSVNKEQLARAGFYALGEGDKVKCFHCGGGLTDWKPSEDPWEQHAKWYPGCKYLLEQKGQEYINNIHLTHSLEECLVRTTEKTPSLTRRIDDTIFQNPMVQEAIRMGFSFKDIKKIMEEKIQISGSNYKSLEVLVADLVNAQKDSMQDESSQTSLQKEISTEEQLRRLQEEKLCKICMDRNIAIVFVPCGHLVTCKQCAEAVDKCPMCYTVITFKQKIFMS

Sequence of Dihydroorotate dehydrogenase (quinone), mitochondrial (Plasmodium falciparum (isolate 3D7)) (Q08210 whole entry, looked up): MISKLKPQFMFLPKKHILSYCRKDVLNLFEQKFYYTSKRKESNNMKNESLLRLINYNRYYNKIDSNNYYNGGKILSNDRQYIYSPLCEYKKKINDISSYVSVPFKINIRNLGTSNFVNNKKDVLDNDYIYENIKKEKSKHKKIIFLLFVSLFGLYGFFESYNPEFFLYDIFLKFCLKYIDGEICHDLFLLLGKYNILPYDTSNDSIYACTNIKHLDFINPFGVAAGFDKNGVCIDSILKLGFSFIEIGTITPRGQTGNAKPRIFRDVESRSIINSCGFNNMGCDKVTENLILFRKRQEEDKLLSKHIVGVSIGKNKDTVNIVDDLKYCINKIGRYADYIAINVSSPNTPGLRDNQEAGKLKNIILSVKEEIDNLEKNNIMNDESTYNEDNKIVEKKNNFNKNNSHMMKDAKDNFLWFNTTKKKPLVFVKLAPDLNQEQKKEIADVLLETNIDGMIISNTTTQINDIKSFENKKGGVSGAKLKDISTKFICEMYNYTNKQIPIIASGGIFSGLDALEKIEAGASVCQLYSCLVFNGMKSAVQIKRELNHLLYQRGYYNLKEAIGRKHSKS

SMILES	z-score [1]	z-score [2]	z-score [3]	composite z-score [4]	z-score [5]	z-score [6]	z-score [7]	z-score [8]	z-score [9]	composite z-score [10]
COCCNC(=O)OCC1CCCC2(CC(OC(=O)NCCc3ccc(F)cc3)CC(CCC(=O)N[C@@H](C)C(=O)OC)O2)O1 (stereo not given in full)	0.864	-0.183 (inactive)	0.899 (inactive)	-0.0746 (inactive)	0.262 (inactive)	0.684 (inactive)	0.963 (inactive)	1.16 (inactive)	1.07	-0.216
[N-]=[N+]=NCc1ccccc1C[C@]1(C(=O)NCc2ccccc2)N=C(c2ccc(OCCCO)cc2)O[C@H]1c1ccccc1N=[N+]=[N-]	-0.269	0.316 (inactive)	-1.53 (inactive)	0.294 (inactive)	1.68 (inactive)	-0.204 (inactive)	0.82 (inactive)	-0.0271 (inactive)	-2.15	-0.22
COCCOC(=O)N1C(=O)[C@@]2(c3cc(C#CC4(O)CCCCCC4)ccc31)[C@H](c1ccc(OCCO)cc1)N1[C@H](c3ccccc3)[C@H](c3ccccc3)OC(=O)[C@H]1[C@@H]2C(=O)NC[C@H](O)c1ccccc1	-0.259	0.685 (inactive)	-0.596 (inactive)	1.74 (inactive)	1.91 (inactive)	2.62 (inactive)	0.393 (inactive)	0.0869 (inactive)	0.406	-0.16
CC(CCC(=O)OC[C@H]1O[C@H](C#Cc2ccccc2)C=C[C@@H]1Oc1ccc(C)cc1)=NOC[C@@H](O)COCc1ccco1	-0.501	0.384 (inactive)	-1.39 (inactive)	-1.24 (inactive)	0.277 (inactive)	-0.0703 (inactive)	0.564 (inactive)	0.895 (inactive)	0.131	-0.0454
CN(C)CCCNC(=O)[C@@H]1c2ccccc2C(=O)N(Cc2ccccc2)[C@H]1c1ccc(CO)cc1	-0.309	0.0396 (inactive)	0.499 (inactive)	-0.303 (inactive)	-0.233 (inactive)	0.075 (inactive)	-0.0194 (inactive)	-0.136 (inactive)	0.791	-0.0926
CO[C@@H]1COC(=O)CC=C[C@@H](C)[C@@H]2C=C[C@H](O)[C@@H](COC(=O)CCC[C@H]1C)O2	0.696	-1.19 (inactive)	0.492 (inactive)	-0.24 (inactive)	-0.95 (inactive)	-0.725 (inactive)	0.118 (inactive)	-0.195 (inactive)	0.401	-0.12
COc1ccc(-c2nc3c(c4c2C[C@H](C)OC4)CN(CCC(C)C)CC3)cc1	-0.182	-0.827 (inactive)	-0.145 (inactive)	-0.133 (inactive)	0.262 (inactive)	0.602 (inactive)	1.15 (inactive)	0.479 (inactive)	-0.239	-0.0559
CCOC(=O)[C@H](Cc1ccccc1)NC(=O)CCC1CC(OC(=O)NCCc2ccc(F)cc2)CC2(CCCC(COC(=O)NCC(c3ccccc3)c3ccccc3)O2)O1 (stereo not given in full)	0.506	0.167 (inactive)	-0.874 (inactive)	-0.219 (inactive)	0.0494 (inactive)	0.509 (inactive)	0.565 (inactive)	-0.563 (inactive)	0.489	-0.161
C=C(/C(=C/C[C@@H](OC(=O)c1ccncc1)c1ccc(OCCO)cc1)c1cnc2ccccc2c1)C(C)C	0.384	-18.5 (active)	-0.684 (inactive)	-10.5 (active)	-0.235 (inactive)	-22.1 (active)	0.872 (inactive)	0.432 (inactive)	0.206	-0.0373
CS(=O)(=O)CCOC(=O)C1=CC(CCCO)=CC(c2cccs2)N(Cc2cccc(OC(F)(F)F)c2)C=C1C(=O)OCCS(C)(=O)=O (stereo not given)	-0.746	-3.44 (inactive)	-1.21 (inactive)	-0.407 (inactive)	1.52 (inactive)	0.0788 (inactive)	0.596 (inactive)	-0.0926 (inactive)	-0.96	-0.268
CCCCc1nc2c(c3c1C[C@H](C)OC3)CN(CCC(C)C)CC2	-0.165	-2.07 (inactive)	0.431 (inactive)	-0.847 (inactive)	0.332 (inactive)	-0.674 (inactive)	0.56 (inactive)	-0.104 (inactive)	1.2	0.0133
CCOC(=O)[C@H](Cc1ccccc1)NC(=O)CCC1CC(OC(=O)NCc2ccc3c(c2)OCO3)CC2(CCCC(COC(=O)NCc3ccccc3)O2)O1 (stereo not given in full)	0.966	-0.0513 (inactive)	0.637 (inactive)	0.208 (inactive)	0.0858 (inactive)	0.864 (inactive)	0.703 (inactive)	1.22 (inactive)	0.676	-0.0089
COCCCNC(=O)[C@]1(CCC(=O)OC(C)(C)C)N=C(c2ccc(OCCCO)cc2)O[C@@H]1c1ccccc1N=[N+]=[N-]	1.18	-0.334 (inactive)	-0.637 (inactive)	0.08 (inactive)	0.149 (inactive)	0.149 (inactive)	0.615 (inactive)	0.0528 (inactive)	-0.128	0.121
CO[C@@H]1COC(=O)CC=C[C@@H](C)COC(=O)[C@H](COCc2ccccc2)NC(=O)CC=C[C@H]1C	-0.466	-0.591 (inactive)	0.579 (inactive)	0.777 (inactive)	-0.969 (inactive)	0.158 (inactive)	0.489 (inactive)	-0.0248 (inactive)	0.783	0.122
COC(=O)[C@@H]1CC[C@H](C)[C@@H](c2ccc(C)cc2)N1C(=O)c1ccc(C=NOC(C)CN2CCCCc3nc(C)c(C)cc32)cc1 (stereo not given in full)	1.03	-0.104 (inactive)	-0.725 (inactive)	0.613 (inactive)	0.642 (inactive)	0.984 (inactive)	0.419 (inactive)	-0.27 (inactive)	-0.0629	0.147
COC(=O)[C@H](C)NC(=O)CCC1CC(OC(=O)NCCc2ccc(F)cc2)CC2(CCCC(COC(=O)NCC(c3ccccc3)c3ccccc3)O2)O1 (stereo not given in full)	0.725	0.718 (inactive)	0.476 (inactive)	-0.216 (inactive)	0.0251 (inactive)	1.31 (inactive)	1.06 (inactive)	0.706 (inactive)	0.809	-0.323
CCN1C(=O)[C@H]2[C@H]3[C@H](O)[C@H](O)CC(=NOCC=C(C)CCC=C(C)C)[C@H]3CC[C@H]2C1=O	-0.337	-0.327 (inactive)	-0.944 (inactive)	-0.962 (inactive)	0.164 (inactive)	-0.414 (inactive)	0.445 (inactive)	0.314 (inactive)	-1.23	-0.0988
